# In the supplement of paper PMC6555819:
# Columns and labels:
# Experiment in all cases: PBM binding z-score (relative to random genomic background probes); higher = stronger binding; sequences stand for … in GC…GCGATTGACAGCGTAGAATGAAGG
# [1] = test system: RARb homodimer (NR concentration 270 nM)
# Procedure, shortened: (§1)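 The probes on custom Agilent 4×180K protein-binding microarrays were double-stranded, with 34-nt variable regions bearing direct-repeat seeds, single-nucleotide variants, half-site ablations and random human genomic background sequences. Incubation lasted 1 h with ligand-free nuclear receptor dimers in PBS pH 7.4, 2% milk, 0.02% Triton X-100, 1 mM DTT, 0.2 mg/mL BSA and 0.4 mg/ml salmon testes DNA. Antibodies against each partner (one per run) detected bound dimers, and fluorescence scans were regression-normalized. Binding z-scores take the random background probes as reference.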
# [2] = test system: RARg:RXRa (NR concentration 270 nM, RXRa partner concentration 90 nM)
# Procedure, shortened: as §1
# [3] = test system: RARg homodimer (NR concentration 270 nM)
# Procedure, shortened: as §1
# [4] = test system: RXRa DBDmut IVT, anti-RXR (DBD mutation: RXRa K156A/R161A, NR concentration 90 nM)
# Procedure, shortened: as §1
# [5] = test system: THRa:RXRa (NR concentration 90 nM, RXRa partner concentration 90 nM)
# Procedure, shortened: as §1
# [6] = test system: THRa homodimer (NR concentration 90 nM)
# Procedure, shortened: as §1
# [7] = test system: VDR homodimer (NR concentration 270 nM)
# Procedure, shortened: as §1
# [8] = test system: RXRa homodimer (NR concentration 180 nM)
# Procedure, shortened: as §1
Sequence,PBM binding z-score [1],PBM binding z-score [2],PBM binding z-score [3],PBM binding z-score [4],PBM binding z-score [5],PBM binding z-score [6],PBM binding z-score [7],PBM binding z-score [8]
TGAATGACGTTAAAGATCAGGGAACGTGGCGTCG,-0.807,0.00646,0.113,-0.922,-0.478,-0.747,-0.61,
CTCGAAAGGGCGTGCTCAGGTGAGTATACCAAAC,0.741,0.917,0.829,0.316,2.23,0.261,-0.046,
CCTACGGGGCCAAGGTCATTGATCAGTCAAAGCA,3.51,4.02,3.77,1.21,3.47,2.04,3.09,
TATACAGGGTCAAAGGGCAGAGTACGAATGTCGA,4.22,6.33,5.48,3.14,3.98,1.48,3.82,
ATCGAATGGTCGTGAGGTGAGTATACAGAAAGGC,0.456,0.502,0.684,-0.556,1.5,1.09,0.0134,
GCTTACGGGTCAAAGGTTACAGCATGAATAGAAT,3.57,7.1,5.1,2.74,3.93,0.157,1.75,
CCTTACGGGTCACGGGGTTATAGCACGACGAGCG,3.7,6.74,5.54,1.77,4,0.91,2.44,
GATACACGGTCAAGGCCAGAGTACGCGTATTGAT,1.73,1.54,2.53,-0.0133,0.429,-0.515,0.324,
CCTTCTGGGCCATTCAGAGGTCATTGATCATATG,4.13,4.56,3.3,1.38,3.31,1.51,3.47,
CCGACTGGGTCAAAGGTTACCATACTCAGTACGA,3.42,5.88,4.13,1.23,3.62,0.418,0.82,
CCGACTGGGGCAAAGGTTACCATGCTCAGTACGA,2.01,3.66,1.55,-0.0654,1.74,-0.38,-0.359,
CCTACTGGGCCATGAAAGGTCATTGATTCAGTGA,4.4,4.23,3.85,0.456,3.58,0.811,2.39,
CCTAGTTGGGCAGGAGGTCACACACCGGATATGA,3.48,3.98,3.52,-0.0255,3.14,1.57,1.37,
CAAACTAGGTCACGAAAGGTCAAAGCCGAATGAC,5.98,8.01,8.56,2.11,5.07,2.55,3.58,
CAAACTAGGTCACAGAGGGCAAAGTCCGTGCGTA,4.14,5.05,5.61,2.45,3.87,1.55,4.18,
CCTACTGGGCCATTCAGAGGTTATTGATCATATG,1.19,1.1,0.495,0.368,0.915,0.14,0.749,
CCTGGCAGGCCAGGGTCACTCAAGCATTTCGCTT,2.66,3.49,2.46,-0.63,2.96,0.655,1.3,
TGAATGAGGTCAAAGATCAGGGAACGTGGCGTCG,3.65,6.3,6.16,4.12,4.33,3.06,4.68,
ATATGTAGGTTACGTCCGGGTCATTCAGGCTATG,3.02,4.03,2.34,1.06,4.01,2.88,2.91,
CAAACTAGGTCACAGAGGTTAAAGTCCGTGCGTA,4.34,5.36,5.64,2.38,4.12,2.1,3.13,
TTACCAAGGTTAAAGGTCGTTGATGCACGCCTTG,3.04,5.05,3.09,1.88,3.63,0.88,2.29,

Sequence,PBM binding z-score [1],PBM binding z-score [2],PBM binding z-score [3],PBM binding z-score [4],PBM binding z-score [5],PBM binding z-score [6],PBM binding z-score [7],PBM binding z-score [8]
ATATGTGGGTTATCGGGTCATTCAGTTTGCGCAT,3.15,2.99,2.07,1.99,3.45,3.41,4.15,
AGTCAAAGTTCATCTAGGTATCGTAAGATATGCT,3.84,5.45,5.99,4.54,2.8,-0.179,5.25,
CCTAGTTGGTCAGGAGGCCACACACCGGATATGA,1.51,0.776,1.23,-0.19,0.326,0.708,0.435,
ACTAGCAGGTCAAGGGTCACTCAAGATTAGTCCG,4.9,6.89,6.42,2.13,4.04,1.42,2.56,
ATCGAAAGGTCGAAGGTCAGTATACCCACCCGAA,4.11,6.01,5.42,1.78,3.31,0.706,1.51,
ATCGAAAGGTCGAGTTGAGTATAGAGAAAGGGAA,2.39,4.11,4.31,1.89,2.23,-0.17,1,
CGAACTAAGTCAAAGGACAGTGAAAGGCGACGTA,1.11,0.597,1.1,0.0633,0.219,-0.0369,-0.13,
TCTAGCTGGTCAAAGGTCACACACTCGAAATGCG,5.13,7.3,6.69,1.15,3.88,1.36,1.86,
ATATGCAGGTTATCGGGTCATTCAGTTTGCGCAT,2.95,3.29,2.2,1.56,3.49,2.55,4,
ACTCGGAGGACAAATGTCAGAGCTACGCCAGTGA,0.623,1.08,1.68,0.614,0.512,-0.331,-0.508,
TTACCAAGGTGAAAGGTCGGTGATGCACGCCTTG,2.16,3.18,1.51,-0.134,2.66,0.427,-0.0558,
CCTACTGGGCCATACAGAGGTCATTGATCATATG,3.98,4.45,3.22,0.759,3.15,1.47,4.19,
GCTTACGGGTCAAAGGTTAAAGCATGAATAGAAT,3.36,7.28,5.18,2.07,4,-0.111,1.4,
TTACCAAGGTGAAAGGTCATTGATGCACGCCTTG,4.75,6.91,5.06,1.85,4.42,1.64,3.32,
TGAATGAAGTTAAAGATCAGGGAACGTGGCGTCG,-1,-0.156,0.00438,-0.803,-0.586,-1.06,-0.533,
CGTCCAAGGTCATAGGAGGTCATTGAAGACAGAT,5.6,7.14,7.75,4.08,5.39,3.7,6.14,
GCTGCTAGGTTAACTGATGGTCAGCTAAAGCTCG,0.815,1.6,0.672,0.235,0.689,-0.683,-0.649,
ATATGTAGGTTAGCGTCATTCAGAAAGTAGGGAA,0.285,0.435,0.62,-0.0875,0.15,-0.253,0.0488,
ATCGTAAGGTCGTGAGGTGAGTATACAGAAAGGC,2.41,,2.71,2.09,3.65,2.95,1.45,3.5
TGGCCTAGGTCATGGGCCAGTATACCACGCGAAC,2.96,,5.07,-0.28,2.83,0.639,-0.0403,3.6
CGAACTAAGTCATTGACAGGACAGTGAATAGTAA,-0.122,,0.434,0.322,0.19,-0.56,-0.385,-0.0903

Sequence,PBM binding z-score [1],PBM binding z-score [2],PBM binding z-score [3],PBM binding z-score [4],PBM binding z-score [5],PBM binding z-score [6],PBM binding z-score [7],PBM binding z-score [8]
ATATGTAGGTTACATGCGGGTCATTCAGGCTATG,2.51,,2.18,0.745,2.85,0.633,2.05,3.16
ATAAGTAGGTTAGGGTCATTCAGAAAGTAGGGAA,3.7,,3.3,2.39,4.31,3.58,4.32,5.12
ATCGAAATGTCGTGAGGTGAGTATACAGAAAGGC,0.113,,0.683,-0.3,1.74,1.16,-0.224,0.0827
TCTAGTTGGTGACGGAGGTCACACACGACGGGTA,3.88,,3.21,0.917,3.41,2.23,1.83,4.29
CCTTACGGGTCAGGGTTATAGCACGGGTGGTACG,2.89,,3.8,-0.999,2.29,0.154,0.894,3.87
ATCGAAAGGTCGAAAGTGAGTATACCCACCCGAA,1.74,,3.15,1.22,1.51,-0.286,0.782,3.52
TAGCCAAGGTCATTCAGGGGCCAGTATAGAAAGC,4.08,,6.27,4.05,4.08,1.75,3.99,5.47
CCTTACGGGTAACTCCAGGTTATAGCATCGGAGT,0.239,,0.528,-0.483,3.22,0.292,0.21,0.381
TAGCCTAGGTCATGCGGGCCAGCATAGTGTCGGC,2.9,,4.27,0.374,3,0.747,0.502,3.13
CCTCGGAGGACAACAGGAGGTCAAAGCTGCCAGA,3.77,,3.86,0.524,3.43,1.34,2.4,3.56
GATACAGGGTCAGCTAGAGGGCAGAGTATGGAAA,4.04,,5.53,1.71,3.18,1.05,1.68,4.61
CGTCCAAGGTCATGGGAGGTCAGTGAAGACAGAT,5.85,,7.97,3.73,5.51,3.83,4.5,7.56
ATCGAAACGTCGACGAGGTGAGTATACACCGTTT,-0.247,,0.527,-0.148,1.1,0.23,-0.146,0.362
CCAACTAGGTCATTGACAGGACAGTGAATAGTAA,2.83,,4.34,2.47,2.88,1.31,1.64,2.61
GCTAGTGGGTCAGTAAAAGGTCACACACCGGTCG,5.72,,6.65,0.518,4.09,1.66,2.18,6.21
CCTAGCAGGCCAGGTTCACTCAAGCATTTCGCTT,0.543,,0.106,2.28,0.5,0.0438,3.42,0.844
ATCGAAAGGTCGAGGAGGTGAGTATACACCGTTT,2.92,,4.23,0.868,2.85,-0.12,0.435,4.21
CGTCCGAGGTCAATGCTAGGTCAGTGAAAGCATT,4.93,,6.71,4.03,4.6,2.97,4.57,6.61
TCTGCTTGGTCAACGATGGTCAGCTAATCTGCTA,0.448,,0.624,-0.0435,0.139,-1.13,-1.09,0.237
